Source: PubChem BioAssay
Results with a measured potency or affinity are listed apart. Results filed as inconclusive are left out. Active and inactive are the calls of the source. Unless noted, the rule behind the calls is not given here.

Assays:
[1] = RMG-1 ovarian cancer cell viability loss – cherry-pick, dose response (AID 687029;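 active = signal drop whose fitted half-maximal concentration is at most twice the top valid dose, in every test run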;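 note: cells exposed to compound for 96 hours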)
[2] = CMV-driven luciferase expression suppression in HEK293 – cell-based, luminescence, dry powder, counter-screen for Pax8 inhibitor project, dose response (AID 743020;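 active = signal-lowering compounds whose fitted half-maximal concentration is at or below twice the top tested dose in every run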;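 note: HEK293 cells stably expressing the CMV luciferase reporter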)
[3] = general cell-killing toxicity readout – plate reader, dry powder samples, cytotoxicity control for PAX8 inhibitor project, dose response (AID 743021)
[4] = IGROV1 cell killing – plate reader, dry powder samples, PAX8 inhibitor project, dose response (AID 743043);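 note: more negative means fewer viable cells or more cytotoxicity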
[5] = OVCAR-3 cell viability loss – plate reader, dry powder samples, PAX8 inhibitor project, dose response (AID 743044); conditions: max activity: at 35 µM, active compounds read low unless noted
[6] = toxicity toward immortalized ovarian surface epithelium – cell-based, plate reader, dry powder samples, cytotoxicity control for PAX8 inhibitor project, dose response (AID 743045);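 note: 0% = neutral control median and -100% = positive control median; more negative values mean more cell killing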
[7] = A2780 cell killing – plate reader, dry powder samples, cytotoxicity control, dose response (AID 743046);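 note: 0% = neutral control wells and -100% = cytotoxic reference compound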
[8] = OVCAR8 cell viability loss – plate reader, dry powder samples, PAX8 project, dose response (AID 743197)

Measured: max activity

CN1CCN(c2ccc(S(=O)(=O)N3CCCCC3)cc2NC(=O)/C=C/c2ccc(Cl)c([N+](=O)[O-])c2)CC1
inactive: [1] | [2] | [3]

CC[C@]1(O)C[C@@H]2CN(CCc3c([nH]c4ccccc34)[C@@](C(=O)OC)(c3cc4c(cc3OC)N(C)[C@H]3[C@@](O)(C(=O)OC)[C@H](OC(C)=O)[C@]5(CC)C=CCN6CC[C@]43[C@@H]65)C2)C1
inactive: [1] | [2] | [3]

CN1CC(=O)N2C(c3ccc(Cl)cc3)c3[nH]c4ccccc4c3C[C@H]2C1=O (some centres not stated)
inactive: [1] | [2] | [3]

Oc1[nH]c2ccc(Br)cc2c1N=NC(=S)N1CCOCC1
inactive: [1] | [2] | [3]

CC(C1CC1)N(Cc1ccccc1)C(=S)Nc1cccc(C(F)(F)F)c1 (configuration not stated)
inactive: [1] | [2] | [3]

COC(=O)[C@]12CCCCC=C1N(Cc1cccc3ccccc13)C(=O)[C@H](CC(=O)N1CCN(C(=O)c3ccco3)CC1)C2
inactive: [1] | [2] | [3]

Cn1nnnc1Sc1ncnc2scc(-c3ccc([N+](=O)[O-])cc3)c12
inactive: [1] | [2] | [3]

COc1ccc(C(=O)CN2C(=O)c3ccccc3S2(=O)=O)cc1
inactive: [1] | [2] | [3]

CC(C)=CCNc1ncnc2c1c(C#N)cn2C1OC(CO)C(O)C1O (configuration not stated)
inactive: [1] | [2] | [3]

BrC(=C\c1ccccc1)/C=N/n1cnnc1
inactive: [1] | [2] | [3]

O=C(Nc1cc(S(=O)(=O)N2CCCCC2)ccc1Cl)c1ccccc1NS(=O)(=O)c1ccc(F)cc1
inactive: [1] | [2] | [3]

Cn1nnnc1Sc1ncnc2scc(-c3ccc(Br)cc3)c12
inactive: [1] | [2] | [3]

COc1ccc(OC)c2sc(N(CCCN(C)C)C(=O)CCS(=O)(=O)c3ccccc3)nc12
inactive: [1] | [2] | [3]

COc1ccc(C(=O)CCS(=O)(=O)c2ccc(C)cc2)cc1OC
inactive: [1] | [2] | [3]

O=C(Nc1ccc(Cl)cc1)/C(=C/c1cccc(O)c1)c1nc2ccccc2s1
inactive: [1] | [2] | [3]

COc1cc(C2C3=C(COC3=O)OC(C)(C)Oc3cc4c(cc32)OCO4)cc(OC)c1OC (configuration not stated)
inactive: [1] | [2] | [3]

COc1ccc(CC2C(=O)NC(C)C(=O)N(C)C3Cc4ccc(cc4)Oc4cc(ccc4O)CC(C(=O)NC(C)C(=O)NC(C)C(=O)N2C)N(C)C3=O)cc1 (configuration not stated)
inactive: [1] | [2] | [3]

CCCOc1ccc2[nH]c(C(=O)N/N=C/c3cc(OC)c(OC)c(OC)c3)cc2c1
inactive: [1] | [2] | [3]

C=C1C(=O)[C@]23C[C@H]1CC[C@H]2[C@]1(C)[C@@H](OC(C)=O)CC[C@@](C)(C(=O)O)[C@H]1C[C@@H]3O
inactive: [1] | [2] | [3]

COc1cccc2c1C(=O)c1c(O)c3c(c(O)c1C2=O)C[C@](O)(C(C)=O)C[C@H]3O[C@@H]1C[C@@H](N)[C@@H](O)[C@@H](C)O1
inactive: [1] | [2] | [3]

O[C@@H]1[C@@H](O)C=C2CCN3Cc4cc5c(cc4[C@H]1C23)OCO5 (some centres not stated)
inactive: [1] | [2] | [3]

O=S(=O)(Nc1cccc(-c2cn3cccnc3n2)c1)c1ccc(Cl)cc1
inactive: [1] | [2] | [3]

N#Cc1ccc(-c2ccc([C@@H]3[C@@H]4CN(S(=O)(=O)c5ccc(-c6ccccc6)cc5)C[C@H]3N4)cc2)cc1
inactive: [1] | [2] | [3]

O=S(=O)(Nc1cc(Sc2ncn[nH]2)c(O)c2ccccc12)c1ccccc1
inactive: [1] | [2] | [3]

O=C(c1ccco1)N1N=C(c2ccc(Br)cc2)CC1(O)C(F)(F)F (configuration not stated)
inactive: [1] | [2] | [3]

CNc1ccc(Br)cc(C(=O)/C=C/c2cc(OC)ccc2OC)c1=O
inactive: [1] | [2] | [3]

Cc1ccc(S(=O)(=O)N(C)C[C@H]2Oc3c(NC(=O)Nc4cccc5ccccc45)cccc3C(=O)N([C@@H](C)CO)C[C@@H]2C)cc1
inactive: [1] | [2] | [3]

COC1C(CO)OC(n2c3c(Cl)cccc3c3c4c(c5c6cccc(Cl)c6[nH]c5c32)C(=O)NC4=O)C(O)C1O (configuration not stated)
inactive: [1] | [2] | [3]

COc1cc2c(c(OC)c1OC)-c1ccc(OC)c(=O)cc1C(NC(C)=O)CC2 (configuration not stated)
inactive: [1] | [2] | [3]

CC(=O)c1sc(NC(=O)CCS(=O)(=O)c2ccc(Cl)cc2)nc1C
inactive: [1] | [2] | [3]

C=CC[C@@H](CC(=O)N[C@H](CO)Cc1ccccc1)C(=O)N[C@H](COC(=O)[C@@H](CC=C)Cc1ccc(F)cc1)Cc1c[nH]c2ccccc12
inactive: [1] | [2] | [3]

O=c1cc(C(Cl)(Cl)Cl)oc2c1ccc1ccccc12
inactive: [1] | [2] | [3]

Cn1c(=O)c([N+](=O)[O-])c(Cl)c2ccccc21
inactive: [1] | [2] | [3]

Cc1cc(C(=O)Nc2cccc3c2O[C@H](CN(C)Cc2ccc(Oc4ccccc4)cc2)[C@@H](C)CN([C@H](C)CO)C3=O)n(C)n1
inactive: [1] | [2] | [3] | [4] | [5] -26.8% [at 16 µM, active compounds read low] | [6] | [7]

C[C@H](CO)N1C[C@H](C)[C@@H](CN(C)CC2CCCCC2)Oc2c(NC(=O)CCCCCC(=O)Nc3ccccc3N)cccc2C1=O
inactive: [1] | [2] | [3] | [4] | [5] 16% [at 1 µM, active compounds read low] | [6] | [7]

CN1C(=O)/C(=C\C(=O)c2cccs2)c2ccccc21
inactive: [1] | [2] | [3]

COc1ccc(S(=O)(=O)Nc2ccc3c(c2)C(=O)N([C@H](C)CO)C[C@H](C)[C@@H](CN(C)Cc2ccc(Cl)c(Cl)c2)OCCCC[C@@H](C)O3)cc1
inactive: [1] | [2] | [3] | [4] | [5] -37.4% [at 8 µM, active compounds read low] | [6] | [7] | [8]

C[C@H]1CN([C@@H](C)CO)C(=O)Cc2cc(NC(=O)C3CC3)ccc2O[C@@H]1CN(C)Cc1ccc(-c2ccccc2)cc1
inactive: [1] | [2] | [3] | [4] | [6]

COc1ccc(S(=O)(=O)Nc2ccc3c(c2)CC(=O)N([C@H](C)CO)C[C@H](C)[C@@H](CN(C)Cc2ccc(Cl)c(Cl)c2)O3)cc1
inactive: [1] | [2] | [3] | [4] | [5] 16.2% [at 16 µM, active compounds read low] | [6] | [7] | [8]

S=C1SCN(Cc2cccnc2)CN1Cc1cccnc1
inactive: [1] | [2] | [3]

Oc1ccc(C[C@H]2CN([C@@H](Cc3ccc(O)cc3)CN3CCC[C@@H]3CN3C(=S)NC[C@@H]3Cc3ccccc3)C(=S)N2CC2CCCCCC2)cc1
inactive: [1] | [2] | [3]

O=C1/C(=C/c2ccccc2)SC(=S)N1CC(=O)N1CCCCC1c1cccnc1 (configuration not stated)
not listed: [8]
inactive: all other assays above

COc1ccc(CN(C)C[C@H]2OCCCC[C@H](C)Oc3ccc(NC(=O)Nc4ccc(C(F)(F)F)cc4)cc3C(=O)N([C@H](C)CO)C[C@@H]2C)cc1
inactive: [1] | [2] | [3] | [4] | [5] -28.6% [at 8 µM, active compounds read low] | [6] | [7] | [8]

CCSc1nsc(NC(=O)Nc2cccc(F)c2)n1
inactive: [1] | [2] | [3]

COc1ccc(-c2ccc3c(c2)[C@@H]2[C@@H](CCN2C(=O)NC2CCCCC2)[C@H](CO)N3C)cc1
inactive: [1] | [2] | [3] | [4]

C=CCC[C@@H](Cc1ccc(F)cc1)C(=O)OC[C@@H](Cc1c[nH]c2ccccc12)NC(=O)[C@H](CC=C)CC(=O)N(CCO)Cc1ccccc1
inactive: [1] | [2] | [3]

C[C@@H]1CN([C@@H](C)CO)C(=O)c2cc(NC(=O)Nc3ccc(C(F)(F)F)cc3)ccc2O[C@@H](C)CCCCO[C@@H]1CN(C)CC1CCCCC1
inactive: [1] | [2] | [3] | [4] | [5] 15.9% | [6] | [7] | [8]

C[C@@H]1CN([C@H](C)CO)C(=O)c2cc(NC(=O)Nc3ccc(C(F)(F)F)cc3)ccc2O[C@@H](C)CCCCO[C@H]1CN(C)Cc1ccccc1
inactive: [1] | [2] | [3] | [4] | [5] 12% [at 30 µM, active compounds read low] | [6] | [7] | [8]

Cc1ccccc1S(=O)(=O)N1CC[C@@H]2[C@H](CO)Nc3ccc(-c4cccc(F)c4)cc3[C@@H]21
inactive: [1] | [2] | [3] | [4] | [6]

O=C(Nc1ccccc1)Nc1cc(OCC(F)(F)F)cc(OCC(F)(F)F)c1
inactive: [1] | [2] | [3]
